Screens as filed in PubChem.
A selection: hits, their analogues and other compounds. The true share with any hit is near 17%.
HT1080 IDH1KD tx = qHTS for induction of synthetic lethality in tumor cells producing 2HG: qHTS for the HT-1080-IDH1KD cell line. HT-1080 IDH1 knockdown viability, ATP luminescence, 48 h. Potency, µM (series often up to 46.1 µM), hits mostly cytotoxic. 360,000 tested, 2% active. AID 686971, 2013
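In this qHTS, HT-1080 cells depleted of IDH1 are exposed for 48 h at 37 °C to compound titrations. Toxicity is scored from CellTiter-Glo luminescence, with DMSO as full viability and medium alone as none.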
HepG2 tox = qHTS for Inhibitors of TGF-b: Cytotox Counterscreen; 410,000 tested, 0.76% active; Potency, µM (doses to about 46.1 µM), usual class: cytotoxic; HepG2 CAGA-GFP viability, ATP luminescence, 18 h; AID 588856, 2011
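CellTiter-Glo luminescence gave cytotoxicity after 18 hours at 37 degrees C. The cells were HepG2 CAGA-GFP in 1% FBS DMEM, stimulated with 500 pg/mL TGF-beta after compound addition. %Activity was normalised to no-cell wells (complete cell-killing) and DMSO (no toxicity), and curves were fitted and classified.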
DT40 TDP1 no CPT = qHTS for Inhibitors of human tyrosyl-DNA phosphodiesterase 1 (TDP1): qHTS in cells in absence of CPT. DT40 Tdp1-/- hTDP1 cells, no CPT, ATP luminescence, 48 h. Potency, µM (top dose mostly 46.2 µM), hits mostly inhibitors. 420,000 tested, 15% active; note: nearly all actives have a fitted effect of over 55% in size
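Stably hTDP1-transfected Tdp1-null chicken DT40 cells were treated with library compounds minus camptothecin and grown for at least 48 hr at 37 °C, after which cellular ATP was quantified by luminescence.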
HT1080-NT tox = qHTS for induction of synthetic lethality in tumor cells producing 2HG: qHTS for the HT-1080-NT fibrosarcoma cell line; HT-1080-NT fibrosarcoma viability, CellTiter-Glo ATP luminescence, 48 h; Potency, µM (doses to about 46.1 µM), actives largely listed as cytotoxic; 360,000 tested, 1.6% active;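 note: NT is the 2HG producing partner of a matched IDH1 knockdown line; nearly all actives have a fitted effect of over 55% in size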
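750 cells/well, RPMI + 5% FBS; 2 h settle, compound pin-transfer, 48 h at 37 degrees C. CellTiter-Glo 10 min RT, luminescence. Normalized to DMSO and media-only wells.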
TGFb inhibitor = qHTS for Inhibitors of TGF-b; 410,000 tested, 1.2% active; AID 588855, 2011; Potency, µM (doses to about 46.1 µM), most hits filed as inhibitors; HepG2 CAGA-GFP TGF-b/SMAD3 reporter, GFP fluorescence, 18 h; TGF-beta stimulated, 500 pg/mL final; note: nearly all actives have a fitted effect of over 65% in size
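HEPG2 CAGA-GFP, 1000 cells/well; 2 h settle, 37 C; cpd via pin tool; TGF-b 500 pg/mL final; 18 h, 37 C; GFP imaging ex488/em500-530; %Activity normalised to -TGF-b and +DMSO controls; CRC fit, curve class.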
TDP1 cell CPT = qHTS for Inhibitors of human tyrosyl-DNA phosphodiesterase 1 (TDP1): qHTS in cells in presence of CPT; chicken DT40 Tdp1-/-;hTDP1 cells + 20 nM CPT, ATP luminescence, 48 h; Potency, µM (doses to about 46.2 µM), most hits filed as inhibitors; 420,000 tested, 12% active; AID 686979, 2013; note: nearly all actives have a fitted effect of over 55% in size
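Chicken DT40 Tdp1-/- cells stably complemented with human TDP1 were seeded at 400 cells/well in medium containing 20 nM camptothecin, exposed to pin-transferred compounds, and grown at 37 °C for at least 48 hr. Viability was read as ATP luminescence.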
Of the large screens only hits and unclear results are named; the others gave an inactive call. Calls come from the whole dose curve; as a rule, active = well fitted curve in the direction sought with a large enough effect; inconclusive = small, poorly fitted or top-dose-only effect, or another doubt; inactive = no such curve, though single readings can be large; an effect the other way counts as inactive or inconclusive.

C/C=C/C=N/Nc1nc(C)cc(=O)[nH]1	none
Cc1ccc2nc(C3CCCN(C(=S)Nc4cccc(C)c4C)C3)[nH]c2c1 (stereo not drawn)	HT1080 IDH1KD tx inconclusive, DT40 TDP1 no CPT 18µM, HT1080-NT tox inconclusive, TGFb inhibitor inconclusive, TDP1 cell CPT inconclusive
COCCCn1c(C(=O)NC2CCCCC2C)cc2c(=O)n3cccc(C)c3nc21 (stereo not drawn)	DT40 TDP1 no CPT 21µM, TDP1 cell CPT 16µM
Cc1cc(C(=O)NC2CCCCCC2)c2ccccc2n1	none
Cc1nn(C(=O)CCC(=O)NCCc2ccccc2)c2ccccc12	none
Cc1ccc(CNC(=O)C2CCN(S(=O)(=O)c3c(C)noc3/C=C/c3c(C)cc(C)cc3C)CC2)cc1	DT40 TDP1 no CPT inconclusive, TDP1 cell CPT inconclusive (no result: HT1080 IDH1KD tx, HT1080-NT tox)
CCOC(=O)c1ccc(CN2Cc3ccccc3C2=O)cc1	none
CCOc1ccccc1Nc1sc(C(=O)c2ccc(Cl)cc2)c(N)c1C(=O)NCCc1ccccc1	DT40 TDP1 no CPT 20.6µM, TDP1 cell CPT 4.61µM (no result: HT1080 IDH1KD tx, HT1080-NT tox)
C(=N\c1ncnc2sccc12)/NOCc1ccccc1	DT40 TDP1 no CPT 9.2µM, TDP1 cell CPT 23µM
Cc1ccccc1OCC(=O)N(Cc1ccc(N(C)C)cc1)CC1CCCO1 (stereo not drawn)	DT40 TDP1 no CPT 21µM, TDP1 cell CPT inconclusive (no result: HT1080 IDH1KD tx, HT1080-NT tox)
COc1ccccc1N=Nc1ccc(O)c2ncccc12	HT1080 IDH1KD tx inconclusive, DT40 TDP1 no CPT 2.9µM, HT1080-NT tox inconclusive, TGFb inhibitor inconclusive, TDP1 cell CPT 2.9µM
COC(=O)C1(CCSC)NC(c2ccco2)C2C(=O)N(C)C(=O)C21 (stereo not drawn)	none
O=C(NCC(c1cccs1)S(=O)(=O)c1cccs1)c1ccc(F)c(F)c1 (stereo not drawn)	DT40 TDP1 no CPT inconclusive, TDP1 cell CPT inconclusive (no result: HT1080 IDH1KD tx, HT1080-NT tox)
CCC/C=N/Nc1nnc(Cc2ccc(OC)c(OC)c2)c(=O)[nH]1	none
CCN1/C(=C/c2ccc3cc(C)ccc3[n+]2CC)Sc2ccccc21	HT1080 IDH1KD tx 12µM, DT40 TDP1 no CPT 0.058µM, HT1080-NT tox 5.8µM, TDP1 cell CPT 0.065µM
O=C(CCNS(=O)(=O)c1ccccc1F)N1CCN(Cc2ccccc2)CC1	TGFb inhibitor inconclusive
O=C(CSc1nnc(-c2ccccc2)n1-c1ccccc1)c1cccs1	DT40 TDP1 no CPT 12µM, TDP1 cell CPT inconclusive
COc1ccc(/C=C/C(=O)NC(=S)NNC(=O)c2ccco2)cc1	DT40 TDP1 no CPT 20.6µM, TDP1 cell CPT 14.6µM
O=C(NCC(=O)N1CCN(C(c2ccccc2)c2ccccc2)CC1)c1ccccc1Br	DT40 TDP1 no CPT 21µM, TGFb inhibitor inconclusive, TDP1 cell CPT inconclusive
CCn1c(C(=O)NCc2ccccc2C)cc2oc3ccccc3c21	DT40 TDP1 no CPT inconclusive (no result: HT1080 IDH1KD tx, HT1080-NT tox, TGFb inhibitor)
COc1ccc(OC)c2sc(N(CCN(C)C)C(=O)c3cc(Cl)sc3Cl)nc12	none
O=C(NCCc1ccccn1)C1CC12CCN(C(=O)c1ccccc1Cl)CC2 (stereo not drawn)	none (no result: HT1080 IDH1KD tx, HepG2 tox, HT1080-NT tox, TGFb inhibitor)
CN(C)CCCN(C(=O)COc1ccccc1)c1nc2cc3c(cc2s1)OCCO3	TGFb inhibitor inconclusive
COc1ccc(Nc2nc(C(C)(C)C)nc3c2nnn3Cc2ccccc2Cl)cc1OC	DT40 TDP1 no CPT 15µM, TDP1 cell CPT 18µM
COc1ccc(C2=NN(C(=O)c3ccco3)C(c3ccco3)C2)cc1OC (stereo not drawn)	DT40 TDP1 no CPT 18.4µM, TDP1 cell CPT 29.1µM
CN1CCN(C(=O)Cn2c(=O)oc3cc(S(=O)(=O)NCc4ccccc4)ccc32)CC1	TDP1 cell CPT inconclusive
CCCOc1ccc(NC(=O)CC2C(=O)N(c3ccc(C)cc3)C(=O)N2Cc2cccc(OC)c2)cc1 (stereo not drawn)	none (no result: HT1080 IDH1KD tx, HT1080-NT tox)
O=C(c1c[nH]c(C(=O)C(Cl)(Cl)Cl)c1)c1c(F)cccc1F	DT40 TDP1 no CPT 21µM, HT1080-NT tox inconclusive, TDP1 cell CPT inconclusive
O=C(Nc1ccc(F)cc1)C1CCCN(S(=O)(=O)c2cccc3cccnc23)C1 (stereo not drawn)	DT40 TDP1 no CPT inconclusive, TDP1 cell CPT inconclusive
COc1ccccc1N(C)S(=O)(=O)c1ccc(C(=O)OCC(=O)Nc2ccccc2F)cc1	none
O=C(CSc1ncc(-c2ccc(F)cc2)[nH]1)N1CCCCC1	none
O=C(NCCCc1ccc(F)cc1)C1CCC(=O)N(CCCN2CCCC2=O)C1 (stereo not drawn)	none
